# Experimental data: PubChem BioAssay (Tox21)
# Results filed as inconclusive are left out. Values without a mark were called inactive. Active and inactive are the calls of the source. Unless noted, calls follow the shape of the full dose curve.
# Tested on: not listed separately
# Test: qHTS assay to identify small molecule agonists of the estrogen receptor alpha (ER-alpha) signaling pathway in the presence of an antagonist - cell viability counter screen (AID 1259386; active = well fitted cell-killing curve with a large enough effect in the repeat runs;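 also: cells exposed to compounds for 22 h at 37 °C before the viability read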)
# Conditions: VM7Luc4E2 viability, CellTiter-Fluor fluorescence, 22 h; series mostly up to 92.4 µM; activity change, negative = cytotoxicity: at the top concentration
# Method in brief: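 In this counter screen, compound effects on VM7Luc4E2 viability were tested in the presence of the antagonist ICI-182,780 at 10.0nM final. Compounds were dosed at 15 concentrations, exposure lasted 22hr, and the CellTiter-Fluor signal was read.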
# % is scaled to controls: 0 for no effect and ±100 for the full control effect.
# Also: nearly all actives have a fitted effect of over 30% in size.
Compound,"activity change, negative = cytotoxicity",Potency
CC(C)(C)C(=O)Cl,1.76%,–
O=C1C2CC=CCC2C(=O)N1SC(Cl)(Cl)Cl (stereo unspecified),1.93%,–
O=C(Cl)C(Cl)Cl,2.75%,–
S=C=S,-4.78%,–
O=C1CC(=O)NC(=O)N1,-4.25%,–
CCN(CCO)CCO,0.369%,–
ClC1=C(Cl)C2(Cl)C(CBr)CC1(Cl)C2(Cl)Cl (stereo unspecified),–,inactive
CCOC(=O)c1ncn2c1CN(C)C(=O)c1c(I)cccc1-2,-2.01% [at 42.5 µM],–
COc1ccccc1OC,3.33%,–
CCOP(=S)(OCC)Oc1ccc(Cl)cc1Cl,-1.88%,–
CC(C)(O)C(Cl)(Cl)Cl,0.814% [at 42.5 µM],–
N#CN,-4.03% [at 240 µM],–
CCN(CCO)CCn1c(Cc2ccccc2)nc2c1c(=O)n(C)c(=O)n2C,3.57% [at 42.5 µM],–
CC[C@H](N)c1ccccc1,0.805%,–
O=C(Cl)C(Cl)(Cl)Cl,7.81%,–
CCOC(=O)C(Cl)Cc1cc(-n2nc(C)n(C(F)F)c2=O)c(F)cc1Cl (stereo unspecified),-2.5%,–
COP(=O)(OC)O/C(C)=C/C(=O)N(C)C,-0.939%,–
Cn1c(CCCC(=O)O)nc2cc(N(CCCl)CCCl)ccc21,-4.68% [at 42.5 µM],–
CCC(C(N)=O)N1CCCC1=O (stereo unspecified),-1.38% [at 42.5 µM],–
NCCOS(=O)(=O)O,1.09%,–
O=C(NC(O)C(Cl)(Cl)Cl)NC(O)C(Cl)(Cl)Cl (stereo unspecified),4.72% [at 42.5 µM],–
COc1cccc(C=O)c1,0.794%,–
CCC(C)C(C)(COC(N)=O)COC(N)=O (stereo unspecified),-0.399% [at 42.5 µM],–

# Target: Progesterone receptor (Homo sapiens) (UniProt P06401)
# Sequence (P06401 whole entry, looked up): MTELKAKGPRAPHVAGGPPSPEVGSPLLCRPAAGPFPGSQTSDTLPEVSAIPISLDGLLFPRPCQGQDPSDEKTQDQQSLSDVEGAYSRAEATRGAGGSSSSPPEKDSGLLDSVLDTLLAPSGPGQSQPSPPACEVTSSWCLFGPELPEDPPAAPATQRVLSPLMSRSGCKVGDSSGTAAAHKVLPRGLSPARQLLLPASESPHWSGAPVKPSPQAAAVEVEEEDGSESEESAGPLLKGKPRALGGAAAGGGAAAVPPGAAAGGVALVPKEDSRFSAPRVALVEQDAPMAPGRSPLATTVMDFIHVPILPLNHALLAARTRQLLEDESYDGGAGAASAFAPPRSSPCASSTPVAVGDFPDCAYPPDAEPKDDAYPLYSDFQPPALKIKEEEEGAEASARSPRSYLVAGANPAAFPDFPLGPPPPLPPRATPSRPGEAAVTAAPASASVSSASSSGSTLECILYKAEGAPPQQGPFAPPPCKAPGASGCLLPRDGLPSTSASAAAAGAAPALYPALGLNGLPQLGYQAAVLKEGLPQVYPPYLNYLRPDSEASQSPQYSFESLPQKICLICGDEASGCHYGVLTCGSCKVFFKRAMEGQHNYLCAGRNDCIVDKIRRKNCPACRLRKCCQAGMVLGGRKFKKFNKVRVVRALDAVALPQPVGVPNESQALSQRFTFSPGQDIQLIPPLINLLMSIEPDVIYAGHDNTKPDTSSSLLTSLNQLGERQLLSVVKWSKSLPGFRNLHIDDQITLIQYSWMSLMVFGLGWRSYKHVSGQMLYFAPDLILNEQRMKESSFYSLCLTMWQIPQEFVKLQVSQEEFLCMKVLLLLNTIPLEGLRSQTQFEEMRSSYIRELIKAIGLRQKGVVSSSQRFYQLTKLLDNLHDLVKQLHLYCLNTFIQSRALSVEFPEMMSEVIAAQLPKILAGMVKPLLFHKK
# Test: qHTS assay to identify small molecule agonists of the progesterone receptor (PR) signaling pathway (AID 1346784)
# Conditions: PR-UAS-bla HEK293T, beta-lactamase FRET ratio, 16 h; series mostly up to 92.4 µM; activation: at the top concentration
# Method in brief: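 Reporter assay, GripTite PR-UAS-bla HEK 293T cells: 16 hr exposure to DMSO-dissolved compounds at 37C, 5% CO2, in steroid-depleted (2% charcoal-stripped FBS) medium; beta-lactamase measured by FRET fluorescence.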
Compound,activation,Potency
O=C1C2CC=CCC2C(=O)N1SC(Cl)(Cl)Cl (stereo unspecified),4.66%,–
O=C(Cl)C(Cl)Cl,0.417%,–
C/C=C/CC#N,0.613%,–
S=C=S,0.0518%,–
O=C1CC(=O)NC(=O)N1,-0.441%,–
CCN(CCO)CCO,-1.3%,–
ClC1=C(Cl)C2(Cl)C(CBr)CC1(Cl)C2(Cl)Cl (stereo unspecified),–,inactive
CCOC(=O)c1ncn2c1CN(C)C(=O)c1c(I)cccc1-2,1.54% [at 42.5 µM],–
COc1ccccc1OC,-0.54%,–
c1cncc([C@@H]2CCCCN2)c1,-0.635%,–
CCOP(=S)(OCC)Oc1ccc(Cl)cc1Cl,5.34%,–
CC(Cc1ccccc1)NCCn1cnc2c1c(=O)n(C)c(=O)n2C (stereo unspecified),-0.008%,–
CC(C)(O)C(Cl)(Cl)Cl,-0.947% [at 42.5 µM],–
O=C(Cl)CCl,-0.436%,–
C=C1C[C@@H]2[C@H](CC[C@]3(C)C(=O)CC[C@@H]23)[C@@]2(C)C=CC(=O)C=C12,2.75% [at 42.5 µM],–
N#CN,-1.68% [at 240 µM],–
CCN(CCO)CCn1c(Cc2ccccc2)nc2c1c(=O)n(C)c(=O)n2C,-0.254% [at 42.5 µM],–

Compound,activation,Potency
C=CC1(C)OC(=O)N(c2cc(Cl)cc(Cl)c2)C1=O (stereo unspecified),–,inactive
CN=CNc1ccc(C)cc1C,-0.207%,–
O=C(Cl)C(Cl)(Cl)Cl,0.37%,–
CCOC(=O)C(Cl)Cc1cc(-n2nc(C)n(C(F)F)c2=O)c(F)cc1Cl (stereo unspecified),0.0635%,–
Cc1cc(OC(=O)N(C)C)nn1C(=O)N(C)C,-0.697%,–
O=C(O)c1c(Cl)ccc2cc(Cl)cnc12,0.154%,–
COP(=O)(OC)O/C(C)=C/C(=O)N(C)C,0.377%,–
Cn1c(CCCC(=O)O)nc2cc(N(CCCl)CCCl)ccc21,-0.0174% [at 42.5 µM],–
CS(=O)(=O)Cl,-0.347%,–
CCC(C(N)=O)N1CCCC1=O (stereo unspecified),0.685% [at 42.5 µM],–
CN(CCO)CCO,-0.78%,–
NCCOS(=O)(=O)O,-0.872%,–
C=CCCC#N,0.866%,–
O=C(NC(O)C(Cl)(Cl)Cl)NC(O)C(Cl)(Cl)Cl (stereo unspecified),-0.849% [at 42.5 µM],–
COc1cccc(C=O)c1,-1.03%,–
CCC(C)C(C)(COC(N)=O)COC(N)=O (stereo unspecified),1.34% [at 42.5 µM],–
